Reference: PubChem BioAssay
Calls of active or inactive are those of the source.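 Rule for the calls, unless noted: active = inhibition at or above 50% at 10 µM; inactive = inhibition below 50%.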

Experiments:
[1] = inhibitors of TNFa-induced NFkB p65 translocation, primary screen, imaging, HUVEC, MLSMR starter and 10KST1 sets (AID 438;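 active = inhibition above 20% together with a positive visual image hit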;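 note: compound added about 3h40 before a 20 min TNFalpha stimulation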;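 for inhibition: signal is the nuclear over cytoplasmic p65 intensity ratio per well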); conditions: HUVEC TNFa-induced p65 nuclear translocation; cell count: measured here: nuclei count (cytotoxicity indicator), at 2.08 µM; inhibition: at 2 µM, stronger effect = higher value, 0% TNFa-plus-vehicle, 100% no-TNFa wells
[2] = inhibitors of mutant huntingtin aggregation, primary screen, imaging, exon1htt(103Q)mCFP cells, high-content imaging (AID 483;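 active = visual image review flags a hit and inhibition of aggregation exceeds 20%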;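 note: compound exposure lasted 3 days before fixation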;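 for nuclei count: percent of the per-plate median nuclei count of sample wells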); conditions: exon1htt(103Q)mCFP cell line, aggregate imaging, at 2 µM; inhibition of aggregation: stronger effect = higher value; nuclei count: measured here: cell count, toxicity
[3] = inhibitors of E-selectin induction by TNFa, primary screen, imaging, HUVEC, immunofluorescence, MLSMR starter and 10KST1 sets (AID 487;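 active = visually confirmed hit in the image check and inhibition above 20%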;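 for inhibition: signal is fraction of cell area covered by stained E-selectin grains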;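 for nuclei count: 100% = median nuclei count of all wells on the same plate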); conditions: HUVEC TNFalpha-induced E-selectin immunofluorescence imaging, at 2 µM; inhibition: stronger effect = higher value; nuclei count: measured here: cell number, toxicity
[4] = molecular target: Voltage-gated potassium channel subunit beta-2 (Rattus norvegicus) (UniProt P62483); assay: KvBeta enzyme negative modulators, primary screen, biochemical, NADPH fluorescence (AID 622;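 active = fluorescence slope higher than the sample average by over 3 SD, cut at about -0.22 in these data, passing the limit was not always enough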;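 note: slope of raw intensity against log time taken from 70 to 1610 s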); conditions: recombinant KvBeta, 4-cyanobenzaldehyde reduction, at 10 µM, stronger effect = higher value
[5] = molecular target: Voltage-gated potassium channel subunit beta-2 (Rattus norvegicus) (UniProt P62483); assay: KvBeta positive modulators, primary screen, biochemical, NADPH fluorescence (AID 623;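 active = NADPH fluorescence slope more negative than the mean of all samples by about 3 SD, 99.7% confidence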;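 note: fluorescence intensity change per second fitted from 20 to 320 s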); conditions: Recombinant KvBeta, NADPH fluorescence decrease slope, 10 min; at 10 µM; stronger effect = lower value
[6] = molecular target: Alpha-2C adrenergic receptor (Homo sapiens) (UniProt P18825); assay: modulators of alpha2C/GIRK thallium flux, primary screen, cell-based, HEK293 alpha2C/GIRK1/2 (AID 624;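 active = fluorescence slope after compound addition differing from the mean of all screened samples at 99.7% confidence, in either direction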;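 note: slope of fluorescence ratio to pre-addition baseline per second over 15 to 24 s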); conditions: thallium flux BTC fluorescence, at 10 µM, actives lie on both sides
[7] = inhibitors of Sendai virus-induced IRF3 signaling, primary screen, TLR/RLR signaling modifier project, cell-based, Sendai virus stimulus, luciferase, 10K MLSCN set (AID 602276); conditions: HEK293 RL24 IRF3 luciferase reporter, at 10 µM, stronger effect = higher value;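 note: firefly luciferase from ISG56 promoter only with Renilla not read in this screen; 0% = Sendai virus plus DMSO and 100% = medium plus DMSO without virus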
[8] = inhibitors of poly I:C-induced TLR3 signaling, primary screen, cell-based, poly I:C stimulus, luciferase, 10K MLSCN set (AID 602277;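 active = inhibition of the reporter signal at or above 50%; inactive = inhibition below 50%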); conditions: HEK293-TLR3 RL24 IRF3 luciferase reporter, at 10 µM, stronger effect = higher value

Voltage-gated potassium channel subunit beta-2 (Rattus norvegicus), sequence (P62483 whole entry, looked up): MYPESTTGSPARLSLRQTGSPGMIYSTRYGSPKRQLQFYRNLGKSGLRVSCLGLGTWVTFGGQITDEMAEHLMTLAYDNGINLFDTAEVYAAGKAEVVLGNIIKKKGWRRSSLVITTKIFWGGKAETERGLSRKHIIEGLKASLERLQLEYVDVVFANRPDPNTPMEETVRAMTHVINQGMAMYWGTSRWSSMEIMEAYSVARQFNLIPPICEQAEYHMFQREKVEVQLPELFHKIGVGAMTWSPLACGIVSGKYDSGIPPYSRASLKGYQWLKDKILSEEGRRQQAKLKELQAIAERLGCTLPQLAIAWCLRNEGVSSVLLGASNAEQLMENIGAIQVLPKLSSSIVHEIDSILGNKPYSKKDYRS
Alpha-2C adrenergic receptor (Homo sapiens), sequence (P18825 whole entry, looked up): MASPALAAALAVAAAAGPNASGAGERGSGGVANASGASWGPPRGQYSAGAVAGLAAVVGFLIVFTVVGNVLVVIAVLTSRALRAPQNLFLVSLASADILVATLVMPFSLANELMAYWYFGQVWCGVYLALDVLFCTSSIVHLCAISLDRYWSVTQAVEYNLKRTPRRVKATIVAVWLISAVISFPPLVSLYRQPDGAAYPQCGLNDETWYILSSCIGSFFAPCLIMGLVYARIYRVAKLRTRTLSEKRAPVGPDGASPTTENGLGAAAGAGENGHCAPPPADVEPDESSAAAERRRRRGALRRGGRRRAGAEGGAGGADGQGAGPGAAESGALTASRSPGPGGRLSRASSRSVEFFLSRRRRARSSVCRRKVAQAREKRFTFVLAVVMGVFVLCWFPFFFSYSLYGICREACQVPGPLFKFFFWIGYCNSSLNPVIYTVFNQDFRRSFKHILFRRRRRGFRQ

In the case of `CCOc1ccc(NC(=O)C2CC(=O)N(CC)C(=Nc3ccc4c(c3)OCO4)S2)cc1` (stereo not drawn), the cell count [1] is reported as 356, the inhibition [1] is reported as -6.2% (inactive) and the inhibition of aggregation [2] is reported as 12.9% (inactive). The nuclei count [2] was 81.1%, the inhibition [3] was -125% (inactive) and the nuclei count [3] was 113%. The fluorescence slope [4] was -0.358 (inactive), the NADPH fluorescence slope [5] was -6.3e-05 (inactive) and the slope [6] was 0.00411 (inactive). For the same compound, the inhibition [7] was -1.73% (inactive) and the inhibition [8] was 1.26% (inactive).
In the case of `CCOCCCNC(=O)C(NC(=O)c1ccccn1)c1ccc(C)cc1` (stereo not drawn), the cell count [1] is reported as 314, the inhibition [1] is reported as -13.4% (inactive) and the inhibition of aggregation [2] is reported as 2.7% (inactive). The nuclei count [2] was 116%, the inhibition [3] was -18.5% (inactive) and the nuclei count [3] was 111%. The fluorescence slope [4] was -0.592 (inactive), the NADPH fluorescence slope [5] was -4e-05 (inactive) and the slope [6] was 0.00635 (inactive). For the same compound, the inhibition [7] was 15.1% (inactive) and the inhibition [8] was 18.1% (inactive).
In the case of `COc1ccc(-c2cc3n(n2)CCc2nc4ccccc4n2-3)cc1`, the cell count [1] is reported as 415, the inhibition [1] is reported as -32.3% (inactive) and the inhibition of aggregation [2] is reported as 30.7% (inactive). The nuclei count [2] was 123%, the inhibition [3] was 37% (inactive) and the nuclei count [3] was 127%. The fluorescence slope [4] was -0.433 (inactive), the NADPH fluorescence slope [5] was -1.6e-05 (inactive) and the slope [6] was 0.00599 (inactive). The inhibition [7] was 12.2% (inactive) and the inhibition [8] was -17.1% (inactive).
In the case of `CCOc1ccccc1OCC(=O)Nc1nnc(COC)s1`, the cell count [1] is reported as 437, the inhibition [1] is reported as 2.9% (inactive) and the inhibition of aggregation [2] is reported as -3.9% (inactive). The nuclei count [2] was 106%, the inhibition [3] was 56.9% (inactive) and the nuclei count [3] was 115%. For the same compound, the fluorescence slope [4] was -0.59 (inactive), the NADPH fluorescence slope [5] was -3.4e-05 (inactive) and the slope [6] was 0.00402 (inactive). For the same compound, the inhibition [7] was -15.3% (inactive) and the inhibition [8] was -12.6% (inactive).
For `Cc1nnc(SCC(=O)Nc2cc(C(F)(F)F)ccc2N2CCOCC2)o1`, the cell count [1] was 271, the inhibition [1] was 0.2% (inactive) and the inhibition of aggregation [2] was 16.1% (inactive). For the same compound, the nuclei count [2] was 99.1%, the inhibition [3] was -2.6% (inactive) and the nuclei count [3] was 95.1%. For the same compound, the fluorescence slope [4] was -0.379 (inactive), the NADPH fluorescence slope [5] was -3.9e-07 (inactive) and the slope [6] was 0.00303 (inactive). For the same compound, the inhibition [7] was 10.8% (inactive) and the inhibition [8] was 32.5% (inactive).
In the case of `CS(=O)(=O)C1=C(O)C(=O)N(c2ccccc2)C1c1ccccc1` (stereo not drawn), the cell count [1] is reported as 415, the inhibition [1] is reported as -6% (inactive) and the inhibition of aggregation [2] is reported as -10.4% (inactive). For the same compound, the nuclei count [2] was 103%, the inhibition [3] was -41.9% (inactive) and the nuclei count [3] was 132%. For the same compound, the fluorescence slope [4] was -0.439 (inactive), the NADPH fluorescence slope [5] was 1.7e-05 (inactive) and the slope [6] was 0.00632 (inactive). The inhibition [7] was -1.92% (inactive) and the inhibition [8] was 26.4% (inactive).
For `CCc1cc(C(=O)OC)c(NC(=O)CCC(=O)O)s1`, the cell count [1] was 719, the inhibition [1] was -5.2% (inactive) and the inhibition of aggregation [2] was 3.9% (inactive). For the same compound, the nuclei count [2] was 117%, the inhibition [3] was -24% (inactive) and the nuclei count [3] was 106%. The fluorescence slope [4] was -0.392 (inactive), the NADPH fluorescence slope [5] was 3.6e-05 (inactive) and the slope [6] was 0.0103 (inactive). For the same compound, the inhibition [7] was -0.441% (inactive) and the inhibition [8] was 97.6% (active).
For `Cc1cc(C)n(-c2nc3nonc3nc2-n2nc(C)cc2C)n1`, the cell count [1] was 797, the inhibition [1] was -15.2% (inactive) and the inhibition of aggregation [2] was -2.2% (inactive). For the same compound, the nuclei count [2] was 110%, the inhibition [3] was -20.5% (inactive) and the nuclei count [3] was 106%. For the same compound, the fluorescence slope [4] was -0.416 (inactive), the NADPH fluorescence slope [5] was -2e-05 (inactive) and the slope [6] was 0.00318 (inactive). For the same compound, the inhibition [7] was 11.8% (inactive) and the inhibition [8] was 27.1% (inactive).
